The source of these data is ChEMBL document CHEMBL3988442, “University of Dundee, Small-Polar-MMV Screening Library” (2021).

For some assays here: Potency and affinity values are given separately.

Common to all, as to design: scale not given: direction of the effect not stated beside the values
The target of assay [1] is Protein translocase subunit SecA (Escherichia coli (strain K12)) (UniProt P10408). In words: Assay to Identify E. coli SecA ATPase Inhibitors. Type of assay: functional. The following applies: 30 µM.
Assay [2] deals with T1, Ubiquitin-activating enzyme e1, putative (Leishmania donovani (strain BPK282A1)) (UniProt E9BSI1).
T1 sequence (whole entry): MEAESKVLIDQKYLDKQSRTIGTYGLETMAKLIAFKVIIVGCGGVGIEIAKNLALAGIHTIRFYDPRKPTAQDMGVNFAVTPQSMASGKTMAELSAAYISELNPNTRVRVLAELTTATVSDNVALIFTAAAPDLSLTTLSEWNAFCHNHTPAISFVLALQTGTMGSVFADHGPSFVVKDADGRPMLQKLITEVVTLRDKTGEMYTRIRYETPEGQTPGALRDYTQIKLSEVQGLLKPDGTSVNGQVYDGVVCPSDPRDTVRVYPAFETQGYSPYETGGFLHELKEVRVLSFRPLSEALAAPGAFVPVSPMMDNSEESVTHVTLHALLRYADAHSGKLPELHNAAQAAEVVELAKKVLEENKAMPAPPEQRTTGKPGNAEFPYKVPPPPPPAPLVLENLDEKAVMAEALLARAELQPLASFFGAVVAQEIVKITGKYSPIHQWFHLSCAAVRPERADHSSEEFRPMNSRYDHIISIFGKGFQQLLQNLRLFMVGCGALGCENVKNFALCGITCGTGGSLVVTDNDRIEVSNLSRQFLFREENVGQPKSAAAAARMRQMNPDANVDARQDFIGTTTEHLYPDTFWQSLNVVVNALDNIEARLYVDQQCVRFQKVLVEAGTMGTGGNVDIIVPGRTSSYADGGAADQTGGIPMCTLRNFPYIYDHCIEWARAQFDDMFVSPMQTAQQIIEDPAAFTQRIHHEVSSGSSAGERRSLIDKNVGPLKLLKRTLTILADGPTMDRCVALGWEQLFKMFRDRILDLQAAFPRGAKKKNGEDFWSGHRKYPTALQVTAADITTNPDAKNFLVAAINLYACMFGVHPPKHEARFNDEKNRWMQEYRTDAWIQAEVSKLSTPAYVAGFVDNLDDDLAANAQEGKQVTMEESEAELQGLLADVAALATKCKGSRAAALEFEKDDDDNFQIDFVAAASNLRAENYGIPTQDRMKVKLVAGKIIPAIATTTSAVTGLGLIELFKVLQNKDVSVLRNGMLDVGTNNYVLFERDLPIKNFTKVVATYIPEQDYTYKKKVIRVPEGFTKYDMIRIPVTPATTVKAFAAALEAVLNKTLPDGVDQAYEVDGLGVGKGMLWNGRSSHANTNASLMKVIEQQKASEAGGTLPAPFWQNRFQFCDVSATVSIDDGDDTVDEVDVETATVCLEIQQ
The experiment in a line: Leishmania donovani Ubiquitin Activating Enzyme (LdE1). Type of assay: functional. The following applies: 30 µM.

Assay [3] concerns the target AMP-activated protein kinase, AMPK (Homo sapiens) (UniProt P54646+O43741+P54619+Q9UGJ0+Q9Y478+Q13131+Q9UGI9). In words: AMP-dependent Kinase enzyme assay. An in vitro enzyme assay that detects ADP turnover that is directly proportional to AMPK activity. This uses naive AMPK that is activated during the assay with MK-8722. Type of assay: functional. The following applies: 30 µM.

For assay [4], the target named is Sialic acid-binding Ig-like lectin 9 (Homo sapiens) (UniProt Q9Y336). In words: Hs-Siglec9 ALPHAscreen SOP 20170721. As to conditions: 10 µM. A general note: Bead proximity is the source of the signal in Alpha formats.
Another assay relates to Trypanosoma cruzi. The experiment in a line: Trypanosoma cruzi phosphomannomutase and mannose-1-phosphate guanylyltransferase assay. Type of assay: functional. As to conditions: 10 µM.
Assay [5] addresses T2, Arginase-2, mitochondrial (Homo sapiens) (UniProt P78540).
T2 sequence (whole entry): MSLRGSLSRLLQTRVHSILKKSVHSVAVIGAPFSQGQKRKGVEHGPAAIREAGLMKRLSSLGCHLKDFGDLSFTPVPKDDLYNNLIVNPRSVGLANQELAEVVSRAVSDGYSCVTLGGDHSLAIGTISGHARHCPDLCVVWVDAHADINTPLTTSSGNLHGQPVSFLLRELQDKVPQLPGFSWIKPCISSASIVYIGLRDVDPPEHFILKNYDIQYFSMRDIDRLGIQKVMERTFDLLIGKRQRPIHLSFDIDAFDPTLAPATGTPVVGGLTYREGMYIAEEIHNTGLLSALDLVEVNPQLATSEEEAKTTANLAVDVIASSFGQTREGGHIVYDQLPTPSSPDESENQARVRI
The experiment in a line: in vitro enzyme assay to detect the production of urea directly proportional to the activity of Arginase II. Further: in the data most compounds retested in dose-response had high values. Type of assay: functional. The following applies: 33.3 µM.

The target of assay [6] is T3, Proteasome subunit beta (Trypanosoma cruzi) (UniProt O96673).
T3 sequence (whole entry): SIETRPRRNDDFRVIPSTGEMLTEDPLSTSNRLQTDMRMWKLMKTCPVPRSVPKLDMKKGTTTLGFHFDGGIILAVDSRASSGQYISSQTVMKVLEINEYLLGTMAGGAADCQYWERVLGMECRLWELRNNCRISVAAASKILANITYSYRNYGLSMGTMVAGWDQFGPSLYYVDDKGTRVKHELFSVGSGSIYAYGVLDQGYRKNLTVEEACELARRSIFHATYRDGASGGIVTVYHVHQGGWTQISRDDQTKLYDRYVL
In words: Trypanosoma cruzi proteasome chymotrypsin-like activity (TcProtChymo) assay. Further: in the data most compounds retested in dose-response had high values. It counts as functional. The following applies: 9.37 µM.

For the next assay, the species on record is Homo sapiens. In words: To identify inhibition of the IFN signalling (Jak-Stat) pathway via expression of an eGFP reporter gene under the control of an IFN-stimulated response element (ISRE) containing MxA promoter. The following applies: 30 µM. It counts as functional.
In assay [7] the target is T4, Tyrosyl-tRNA synthetase, putative (Trypanosoma cruzi (strain CL Brener)) (UniProt Q4DSP6).
T4 sequence (whole entry): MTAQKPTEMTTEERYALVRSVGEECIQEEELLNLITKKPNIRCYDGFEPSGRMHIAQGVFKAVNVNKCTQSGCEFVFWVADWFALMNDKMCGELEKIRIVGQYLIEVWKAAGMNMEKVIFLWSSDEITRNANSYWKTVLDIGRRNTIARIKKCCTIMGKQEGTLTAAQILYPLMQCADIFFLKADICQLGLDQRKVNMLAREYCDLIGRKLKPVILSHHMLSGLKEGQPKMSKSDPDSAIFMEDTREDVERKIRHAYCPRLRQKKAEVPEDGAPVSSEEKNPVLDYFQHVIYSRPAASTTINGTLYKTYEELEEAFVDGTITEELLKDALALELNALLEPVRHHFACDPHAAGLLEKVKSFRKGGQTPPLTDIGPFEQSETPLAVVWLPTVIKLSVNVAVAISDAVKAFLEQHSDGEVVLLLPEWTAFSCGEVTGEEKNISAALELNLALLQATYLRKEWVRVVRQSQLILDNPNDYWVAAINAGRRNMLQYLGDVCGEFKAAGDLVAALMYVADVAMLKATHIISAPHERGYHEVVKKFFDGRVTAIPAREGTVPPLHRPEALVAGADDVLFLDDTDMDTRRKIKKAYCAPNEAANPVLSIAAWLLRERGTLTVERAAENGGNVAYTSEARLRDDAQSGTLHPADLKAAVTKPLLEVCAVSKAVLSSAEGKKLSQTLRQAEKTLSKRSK
The experiment in a line: Trypanosoma cruzi tyrosyl tRNA synthetase (TcYRS) _High Tyrosine SOP. Further: in the data most compounds retested in dose-response had high values. As to conditions: 30 µM. Type of assay: functional.

In assay [8] the target is T4, Tyrosyl-tRNA synthetase, putative (Trypanosoma cruzi (strain CL Brener)). In words: Trypanosoma cruzi tyrosyl tRNA synthetase (TcYRS) SOP. It counts as functional. The following applies: 30 µM.
For assay [9], the target named is Chromo domain-containing protein 1 (Saccharomyces cerevisiae (strain ATCC 204508 / S288c) (Baker's yeast)) (UniProt P32657). The experiment in a line: ScCHD-1 Enzyme Inhibition Assay. Further: in the data most compounds retested in dose-response had high values. It counts as functional. As to conditions: 30 µM.
Chain of Chromo domain-containing protein 1 (Saccharomyces cerevisiae (strain ATCC 204508 / S288c) (Baker's yeast)) (P32657 whole entry, the tested form may be a part): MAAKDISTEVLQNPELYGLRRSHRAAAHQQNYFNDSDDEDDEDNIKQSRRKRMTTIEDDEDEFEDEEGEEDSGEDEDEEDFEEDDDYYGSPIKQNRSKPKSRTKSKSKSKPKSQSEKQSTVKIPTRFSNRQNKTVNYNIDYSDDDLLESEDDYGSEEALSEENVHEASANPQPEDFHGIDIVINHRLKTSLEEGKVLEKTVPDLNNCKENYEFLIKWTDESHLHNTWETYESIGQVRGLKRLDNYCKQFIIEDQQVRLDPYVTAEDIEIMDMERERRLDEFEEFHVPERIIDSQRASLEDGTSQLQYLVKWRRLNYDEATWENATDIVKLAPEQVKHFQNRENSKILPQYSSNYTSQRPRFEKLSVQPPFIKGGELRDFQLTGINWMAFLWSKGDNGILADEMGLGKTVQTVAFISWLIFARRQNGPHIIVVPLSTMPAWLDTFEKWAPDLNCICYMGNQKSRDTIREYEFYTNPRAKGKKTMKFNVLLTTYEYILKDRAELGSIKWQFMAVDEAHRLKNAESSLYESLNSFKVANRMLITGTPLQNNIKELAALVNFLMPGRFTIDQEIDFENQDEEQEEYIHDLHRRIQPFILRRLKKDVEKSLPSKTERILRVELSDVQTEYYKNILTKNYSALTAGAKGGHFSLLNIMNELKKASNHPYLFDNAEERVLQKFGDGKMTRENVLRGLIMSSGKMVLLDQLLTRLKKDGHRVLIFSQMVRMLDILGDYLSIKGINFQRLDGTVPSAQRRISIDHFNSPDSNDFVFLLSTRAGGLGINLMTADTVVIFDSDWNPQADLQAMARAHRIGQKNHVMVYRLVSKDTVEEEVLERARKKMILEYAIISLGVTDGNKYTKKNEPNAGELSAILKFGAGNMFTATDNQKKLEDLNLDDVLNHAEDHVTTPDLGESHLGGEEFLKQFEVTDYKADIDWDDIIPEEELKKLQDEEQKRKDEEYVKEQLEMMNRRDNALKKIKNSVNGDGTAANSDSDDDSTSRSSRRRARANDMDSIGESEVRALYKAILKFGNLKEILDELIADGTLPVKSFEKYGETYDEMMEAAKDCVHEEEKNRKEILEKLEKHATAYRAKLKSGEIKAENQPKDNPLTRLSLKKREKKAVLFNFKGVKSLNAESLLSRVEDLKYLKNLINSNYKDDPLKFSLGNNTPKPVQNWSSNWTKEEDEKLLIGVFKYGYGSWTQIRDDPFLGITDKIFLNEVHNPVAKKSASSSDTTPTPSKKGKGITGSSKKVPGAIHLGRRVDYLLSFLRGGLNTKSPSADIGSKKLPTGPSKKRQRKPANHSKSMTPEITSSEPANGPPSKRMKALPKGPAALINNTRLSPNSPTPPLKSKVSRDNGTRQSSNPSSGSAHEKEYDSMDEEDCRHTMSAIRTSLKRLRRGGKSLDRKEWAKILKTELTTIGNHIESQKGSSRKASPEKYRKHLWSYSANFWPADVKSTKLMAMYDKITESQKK

Chain of Sialic acid-binding Ig-like lectin 9 (Homo sapiens) (Q9Y336 whole entry): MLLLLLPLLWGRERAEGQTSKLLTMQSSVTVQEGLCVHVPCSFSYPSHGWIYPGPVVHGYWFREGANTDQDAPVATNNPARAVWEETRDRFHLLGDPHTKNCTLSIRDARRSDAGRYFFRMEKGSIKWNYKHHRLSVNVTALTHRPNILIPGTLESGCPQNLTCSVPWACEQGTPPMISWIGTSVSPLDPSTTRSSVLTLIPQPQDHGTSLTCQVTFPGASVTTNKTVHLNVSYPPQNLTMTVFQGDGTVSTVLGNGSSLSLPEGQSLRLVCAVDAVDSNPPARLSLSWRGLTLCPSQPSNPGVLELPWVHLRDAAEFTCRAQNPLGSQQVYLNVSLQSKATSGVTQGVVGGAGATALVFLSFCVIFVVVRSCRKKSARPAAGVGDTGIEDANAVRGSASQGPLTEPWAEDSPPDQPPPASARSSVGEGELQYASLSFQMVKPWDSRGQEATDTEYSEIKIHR
Chain of Protein translocase subunit SecA (Escherichia coli (strain K12)) (P10408 whole entry): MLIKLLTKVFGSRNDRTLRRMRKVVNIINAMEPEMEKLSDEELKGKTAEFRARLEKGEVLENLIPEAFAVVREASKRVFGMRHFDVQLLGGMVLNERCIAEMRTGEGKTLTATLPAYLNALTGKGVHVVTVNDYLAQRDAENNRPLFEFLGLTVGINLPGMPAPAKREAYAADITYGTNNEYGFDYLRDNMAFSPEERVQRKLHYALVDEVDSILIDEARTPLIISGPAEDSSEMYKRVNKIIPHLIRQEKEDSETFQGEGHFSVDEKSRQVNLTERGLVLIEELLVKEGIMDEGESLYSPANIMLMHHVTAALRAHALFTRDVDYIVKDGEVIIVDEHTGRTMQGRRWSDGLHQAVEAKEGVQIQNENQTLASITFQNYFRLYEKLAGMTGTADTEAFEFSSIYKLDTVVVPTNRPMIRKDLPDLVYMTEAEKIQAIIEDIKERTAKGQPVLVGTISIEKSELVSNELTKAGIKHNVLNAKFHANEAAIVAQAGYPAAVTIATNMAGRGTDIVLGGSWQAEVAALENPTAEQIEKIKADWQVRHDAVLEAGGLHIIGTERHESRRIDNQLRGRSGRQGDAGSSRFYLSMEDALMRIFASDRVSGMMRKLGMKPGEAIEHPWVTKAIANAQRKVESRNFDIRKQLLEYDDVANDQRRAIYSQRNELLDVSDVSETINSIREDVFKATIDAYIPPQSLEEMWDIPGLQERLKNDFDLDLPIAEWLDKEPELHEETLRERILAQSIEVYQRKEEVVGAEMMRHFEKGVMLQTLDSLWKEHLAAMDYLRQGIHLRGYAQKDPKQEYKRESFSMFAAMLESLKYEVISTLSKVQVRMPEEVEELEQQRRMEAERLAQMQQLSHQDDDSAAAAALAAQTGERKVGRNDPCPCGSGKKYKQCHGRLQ

On to `Cn1cc2c(n1)C(COCC1CC1)CN(Cc1ccccn1)C2` (stereo not given), for which the Percent Effect was -6.24% in assay [1]; -2.7% in assay [2]; 0.433% in assay [3]; -2.97% in assay [4]; 4.2% with Trypanosoma cruzi; -0.319% in [5]. Further, the Percent Effect in assay [6] stood at 9.22%; in the assay listed under Homo sapiens it was 9.46%; in [7], 6.49%; in assay [8], 10.3%; in assay [9], 4.91%.

With `Cc1ccc(S(=O)(=O)NC(=O)c2c(C)noc2C(C)C)cc1C`, the Percent Effect in assay [1] is -2.23%; in assay [2] it was 10.5%; in assay [3], -4.09%; in assay [4], 2.28%; with Trypanosoma cruzi, 1.07%; in [5], -3.55%. Besides, the Percent Effect is 10.6% in [6]; -1.83% in the assay listed under Homo sapiens; 3.19% in [7]; 10.4% in assay [8]; -1.79% in assay [9].

On to `N#Cc1ccc(C2CC(=O)Nc3c2cnn3C2CCCC2)cc1` (stereo not given), for which the Percent Effect in assay [1] was -3.53%; in assay [2] it was 13.3%; in assay [3] it was 0.53%; in assay [4], 17.4%; with Trypanosoma cruzi, 4.77%; in assay [5], 19.3%. The Percent Effect was 3.66% in assay [6]; 6.86% in the assay filed under Homo sapiens; 1.64% in assay [7]; 8.64% in assay [8]; -14.9% in [9].

As to `COc1ccc(C(=O)NCC(c2cccn2C)N2CCCC2)c(OC)c1` (stereo not given), the Percent Effect in assay [1] was -5.97%; in assay [2] it was 13%; in [3] it was -5.29%; in assay [4] it was -1.12%; with Trypanosoma cruzi it was 1.08%; in [5], -1.94%. Besides, the Percent Effect was 18.3% in assay [6]; -21.8% in the assay listed under Homo sapiens; 6.35% in [7]; 11.5% in assay [8]; -8.35% in assay [9].

Regarding `Cc1ccc(NC(=O)c2n[nH]c(-n3cnnc3)n2)cc1C`, the Percent Effect is -5.16% in [1]; 9.33% in [2]; -5.75% in assay [3]; -2.63% in assay [4]; 4.32% in the assay on Trypanosoma cruzi; 21.6% in assay [5]. Further, the Percent Effect in assay [6] is -10.7%; in the assay listed under Homo sapiens, -2.17%; in [7] it was 8.47%; in assay [8], 10.3%; in [9] it was -18.6%.

Take `Cc1cccc(N2CC[C@@H]3CN(C(=O)c4ccco4)CCO[C@@H]3C2)n1`: the Percent Effect in assay [1] is -3.29%; in assay [2] it was 10.7%; in [3] it was 10.8%; in assay [4], 3.1%; in the assay with Trypanosoma cruzi, -3.15%; in assay [5], 4.89%. Also, the Percent Effect in assay [6] is 9.78%; in the assay filed under Homo sapiens it was 6.1%; in assay [7], 7.45%; in [8], 14.1%; in assay [9] it was -6.54%.

Turning to `Cn1nc(C2CCCN(C(=O)CO)C2)cc1O` (stereo not given), the Percent Effect in assay [1] was -4.16%; in assay [2] it was -6.76%; in assay [3] it was -113%; in assay [4], -1.22%; in the assay with Trypanosoma cruzi, -3.75%; in [5], -0.232%. In addition, the Percent Effect in assay [6] was 1.4%; in the assay listed under Homo sapiens, -6.44%; in [7], -6.45%; in assay [8], -9.09%; in assay [9], -2.64%.

As for `CC(C)c1ncc2c(n1)CN(Cc1nc(-c3cccs3)no1)CC2`, the Percent Effect in [1] was -1.45%; in assay [2], -10.8%; in [3], -21.1%; in assay [4], -6.68%; with Trypanosoma cruzi, -3.99%; in assay [5], 2.4%. For the same molecule, the Percent Effect in [6] came out at 2.33%; in the assay filed under Homo sapiens, 19.6%; in [7], 13.9%; in [8], 13.4%; in assay [9], 8.9%.

With `Cc1noc2nc(C3CCN(CC4=CCCOC4)CC3)cc(C(F)F)c12`, the Percent Effect in [1] was -1.97%; in assay [2], 6.76%; in [3] it was 13.4%; in [4], 0.663%; in the assay on Trypanosoma cruzi it was -3.56%; in [5], -3.02%. Also, the Percent Effect was 3.28% in assay [6]; 2.72% in the assay listed under Homo sapiens; 7.53% in [7]; 11.7% in assay [8]; -11.7% in assay [9].

Turning to `Cc1ncccc1NC(=O)[C@H]1C[C@@H]2CCN(Cc3nccs3)C[C@@H]2O1`, the Percent Effect in assay [1] was 0.0943%; in assay [2], 10.8%; in assay [3] it was 6.53%; in [4] it was -5.38%; in the assay with Trypanosoma cruzi it was 0.293%; in [5], 2.23%. In addition, the Percent Effect in assay [6] is 24.4%; in the assay filed under Homo sapiens, 1.37%; in assay [7], 7.57%; in [8] it was 17.9%; in assay [9], -3.63%.
